Test results taken from PubChem BioAssay.
The list shows a part of the results. Values without a mark were called inactive. Calls of active or inactive are those of the source. Unless noted, no stated cut-off is given here; in the data, active means activation above about 33%; inactive means the rest.

target: Sphingosine 1-phosphate receptor 4 (Homo sapiens) (UniProt O95977); test: S1P4 receptor antagonists, human, confirmation, cell-based (AID 1524; in the data active means inhibition above about 30%); conditions: S1P4-expressing cell line, antagonist mode, reporter read-out; at 4.98 µM; stronger effect = higher value
Sequence (O95977 whole entry, looked up): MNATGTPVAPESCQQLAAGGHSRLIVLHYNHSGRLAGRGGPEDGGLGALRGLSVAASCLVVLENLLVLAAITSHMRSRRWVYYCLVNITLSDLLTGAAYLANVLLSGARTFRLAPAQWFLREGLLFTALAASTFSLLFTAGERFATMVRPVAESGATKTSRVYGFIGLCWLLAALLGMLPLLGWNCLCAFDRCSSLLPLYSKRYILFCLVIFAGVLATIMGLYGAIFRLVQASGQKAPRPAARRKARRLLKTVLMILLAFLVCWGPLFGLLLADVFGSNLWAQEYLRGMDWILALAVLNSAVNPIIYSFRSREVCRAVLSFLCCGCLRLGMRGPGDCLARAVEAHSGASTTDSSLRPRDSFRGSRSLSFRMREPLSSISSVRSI

Row | SMILES | inhibition
1 | C[C@@H](NC(=O)OC(C)(C)C)c1nnc(S(=O)(=O)Cc2ccccc2)o1 | 83.4% (active)
2 | O=C1C=C(c2ccc(Cl)cc2)C(=O)N1Nc1ccccc1 | 119% (active)
3 | Cc1cccc(NC(=O)c2ccc([N+](=O)[O-])o2)c1 | 79% (active)
4 | CC1CC2=C(CC1/C=N/NC(N)=S)C(C)(C)CCC2 (configuration not stated) | 67.8% (active)
5 | O=C(Nc1ccccc1)c1nnsc1S(=O)(=O)c1ccc(Cl)cc1 | 116% (active)
6 | CC1CC(C)CN(S(=O)(=O)c2cccc(C(=O)N3C(=O)c4cccc(N)c4C3=O)c2)C1 (configuration not stated) | 32.3% (active)
7 | C=CS(=O)c1sc(Cl)c(N2CCOCC2)c1[N+](=O)[O-] (configuration not stated) | 102% (active)
8 | O=C(/C=C/c1ccc(Cl)c([N+](=O)[O-])c1)c1ccc(O)cc1 | 102% (active)

target: Neuropeptide Y receptor type 2 (Homo sapiens) (UniProt P49146); test: NPY-Y2 potentiators or agonists, confirmation, cell-based (AID 1539); conditions: cell-based NPY-Y2 potentiator/agonist assay; at 3.6 µM; stronger effect = higher value
Sequence (P49146 whole entry, looked up): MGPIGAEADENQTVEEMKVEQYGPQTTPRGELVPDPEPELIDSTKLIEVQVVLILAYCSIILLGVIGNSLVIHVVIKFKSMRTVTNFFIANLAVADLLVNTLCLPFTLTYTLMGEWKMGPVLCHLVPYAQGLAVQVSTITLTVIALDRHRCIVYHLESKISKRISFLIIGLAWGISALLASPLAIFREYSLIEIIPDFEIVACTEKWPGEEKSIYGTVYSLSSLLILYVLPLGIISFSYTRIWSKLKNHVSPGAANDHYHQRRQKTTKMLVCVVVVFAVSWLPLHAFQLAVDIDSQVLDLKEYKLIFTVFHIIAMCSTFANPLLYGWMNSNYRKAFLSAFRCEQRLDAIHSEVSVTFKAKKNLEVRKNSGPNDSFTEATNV

Row | SMILES | activation
9 | CN(C)c1ccc(CNC2C3CC4CC(C3)CC2C4)cc1 (configuration not stated) | 7.01%
10 | O=C(NCc1ccccc1)c1ccc(S(=O)(=O)Nc2cccc(C(F)(F)F)c2)cc1 | 10.8%
11 | CN(Cc1ccccc1)C(=O)CCNC(=O)Cn1cnc2ccccc2c1=O | 11.1%
12 | O=C1NC(c2ccc(-c3ccccc3[N+](=O)[O-])o2)C(C(=O)c2ccc(Cl)cc2)C(O)(C(F)(F)F)N1 (configuration not stated) | 28.1%
13 | N/C(=N\S(=O)(=O)c1cc(C(F)(F)F)cc(C(F)(F)F)c1)c1cccs1 | 20.3%
14 | CC(=O)c1ccc2c(c1)OCCOCCOc1ccc(C(C)=O)cc1OCCOCCO2 | 19.6%
15 | CC(Nc1ccccc1)c1cccnc1 (configuration not stated) | 2.4%
16 | COc1ccc2nc(NC(=O)NC3CCCCC3)sc2c1 | 40.8% (active)
17 | Cc1ccc(CCNC(=O)C2CCN(S(=O)(=O)N3CCCC3)CC2)cc1 | -1.21%
18 | COc1cc(NC(=O)c2ccccc2NS(=O)(=O)c2ccc(Cl)s2)cc(OC)c1 | 0.49%
19 | O=C(Nc1sc2c(c1-c1nc3ccccc3[nH]1)CCCC2)C1CC1 | 19.1%

target: Sphingosine 1-phosphate receptor 1 (Homo sapiens) (UniProt P21453); test: S1P1 receptor antagonists, human, counter-screen for S1P4 antagonist project, cell-based (AID 1564; in the data active means inhibition above about 40%;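 further: receptor stimulated with S1P near its EC80; 0% = agonist stimulated wells and 100% = vehicle only wells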); conditions: cell-based S1P1 antagonist counterscreen, at 4.98 µM, stronger effect = higher value
Sequence (P21453 whole entry, looked up): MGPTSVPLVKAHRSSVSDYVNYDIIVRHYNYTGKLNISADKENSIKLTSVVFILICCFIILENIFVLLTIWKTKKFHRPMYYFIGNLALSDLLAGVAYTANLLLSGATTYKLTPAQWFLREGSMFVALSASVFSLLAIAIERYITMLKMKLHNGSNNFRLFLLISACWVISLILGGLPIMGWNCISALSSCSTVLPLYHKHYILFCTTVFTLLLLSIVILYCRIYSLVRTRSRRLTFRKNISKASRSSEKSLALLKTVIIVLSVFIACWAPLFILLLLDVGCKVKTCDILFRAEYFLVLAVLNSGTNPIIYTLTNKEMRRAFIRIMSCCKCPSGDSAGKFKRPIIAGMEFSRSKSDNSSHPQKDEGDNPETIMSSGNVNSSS

Row | SMILES | inhibition
20 | C[C@@H](NC(=O)OC(C)(C)C)c1nnc(S(=O)(=O)Cc2ccccc2)o1 | 36.6%
21 | O=C1C=C(c2ccc(Cl)cc2)C(=O)N1Nc1ccccc1 | 63% (active)
22 | Cc1cccc(NC(=O)c2ccc([N+](=O)[O-])o2)c1 | 20.2%
23 | CC1CC2=C(CC1/C=N/NC(N)=S)C(C)(C)CCC2 (configuration not stated) | 7.02%
24 | O=C(Nc1ccccc1)c1nnsc1S(=O)(=O)c1ccc(Cl)cc1 | 37.5%
25 | CC1CC(C)CN(S(=O)(=O)c2cccc(C(=O)N3C(=O)c4cccc(N)c4C3=O)c2)C1 (configuration not stated) | 8.25%
26 | C=CS(=O)c1sc(Cl)c(N2CCOCC2)c1[N+](=O)[O-] (configuration not stated) | 12.4%
27 | O=C(/C=C/c1ccc(Cl)c([N+](=O)[O-])c1)c1ccc(O)cc1 | 14.6%
